Test results published in PubChem BioAssay (NCI).
This is part of a sample that, as a whole, favours compounds with a hit. Of some 83,000 tested, about 20% had one in any assay.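 The endpoint reported here, percent growth, reads 100 for growth as untreated, 0 for no net growth and -100 for all cells dead.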 Values without a mark were called inactive. Calls of active or inactive are those of the source. How the source made its calls: active means growth percent below 10; inactive means the rest.

Tests used:
Test in all cases: NCI-60 one-dose screen, 48 h (100 = growth as untreated, 0 = no growth, -100 = all killed)
Settings in all cases: 10 µM
HOP-92 NSCLC = system: HOP-92 NSCLC
K-562 leukemia = system: K-562 leukemia
MALME-3M melanoma = system: MALME-3M melanoma
RXF 393 renal = system: RXF 393 renal
SK-MEL-28 melanoma = system: SK-MEL-28 melanoma
SK-MEL-2 melanoma = system: SK-MEL-2 melanoma
SN12C renal = system: SN12C renal
TK-10 renal = system: TK-10 renal
A498 renal = system: A498 renal
RPMI-8226 leukemia = system: RPMI-8226 leukemia
OVCAR-3 ovarian = system: OVCAR-3 ovarian
BT-549 breast = system: BT-549 breast
MDA-MB-435 melanoma = system: MDA-MB-435 melanoma
HCC-2998 colon = system: HCC-2998 colon
UACC-257 melanoma = system: UACC-257 melanoma
CAKI-1 renal = system: CAKI-1 renal

Structure (SMILES)	growth (HOP-92 NSCLC)	growth (K-562 leukemia)	growth (MALME-3M melanoma)	growth (RXF 393 renal)	growth (SK-MEL-28 melanoma)	growth (SK-MEL-2 melanoma)	growth (SN12C renal)	growth (TK-10 renal)	growth (A498 renal)	growth (RPMI-8226 leukemia)	growth (OVCAR-3 ovarian)	growth (BT-549 breast)	growth (MDA-MB-435 melanoma)	growth (HCC-2998 colon)	growth (UACC-257 melanoma)	growth (CAKI-1 renal)
CC(=O)O[C@@H]1C[C@H]2O[C@@H]3C=C(C)CC[C@]3(C)[C@]1(C)[C@]21CO1	16.8%	4.68% (active)	5.52% (active)	4.11% (active)	-1.27% (active)	-3.89% (active)	20.7%	66.6%	34.6%	-14.7% (active)	14.7%	-14.3% (active)	2.02% (active)	8.92% (active)		
C[C@@H]1CCC/C=C/[C@H]2C[C@@H](O)C[C@@H]2[C@@H](O)/C=C/C(=O)O1	-4.99% (active)	15%	-7.08% (active)	-8.61% (active)	18.3%	-38.9% (active)	11.4%	-45% (active)	-14.7% (active)	-1.65% (active)	-1.9% (active)	6.57% (active)	17.5%	21.1%		
CC1=C(CN(O)C(N)=O)C2=C(C)C3(CC3)[C@](C)(O)C(=O)C2=C1	-3.67% (active)	0.207% (active)	2.97% (active)	-85.3% (active)	-28.4% (active)	-28.8% (active)	25.1%	-5.27% (active)	-76.5% (active)	-22.7% (active)	-3.14% (active)	12.9%	-42.8% (active)	-63.1% (active)	6.8% (active)	4.61% (active)
C[C@@H]1C[C@H]2C(=O)O[C@@H](C)C(NC(=O)[C@H](Cc3cc(F)cc(F)c3)NC(=O)Nc3ccc(OS(=O)(=O)F)cc3)C(=O)N3CCC[C@H]3C(=O)N3CCO[C@H](C)[C@H]3C(=O)N[C@@H](CO)C(=O)N2C1 (some centres not stated)	9.16% (active)	20.7%	39%	-5.55% (active)	40.5%		21.1%	71.7%		19.7%		22.4%	20.8%	23.9%	16.2%	39.4%
